Source: PubChem BioAssay (Sanford-Burnham Center for Chemical Genomics)
Hits are enriched below; roughly 6.3% of the tested compounds scored in any of these assays.
tim10-1 inh: growth inhibitors of tim10-1 mutant yeast; 330,000 tested, 2.2% active; AID 463190; inhibition, % at 20 µM; S. cerevisiae tim10-1 ts strain growth, BacTiter-Glo, 24 h;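 active = inhibition of at least 40%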;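 also: mutant grown at 25 °C; 0% = DMSO wells with yeast and 100% = wells holding no yeast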
Mdm2 MdmX PPI: human Mdm2/MdmX binding inhibition. 330,000 tested, 3% active. AID 485346. inhibition, % at 8 µM. SaOS-2 split-luciferase Mdm2/MdmX complementation, luminescence. O15151+Q00987;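 active = inhibition of at least 50% at 8 µM in the primary screen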
Target sequence (O15151 whole entry, looked up): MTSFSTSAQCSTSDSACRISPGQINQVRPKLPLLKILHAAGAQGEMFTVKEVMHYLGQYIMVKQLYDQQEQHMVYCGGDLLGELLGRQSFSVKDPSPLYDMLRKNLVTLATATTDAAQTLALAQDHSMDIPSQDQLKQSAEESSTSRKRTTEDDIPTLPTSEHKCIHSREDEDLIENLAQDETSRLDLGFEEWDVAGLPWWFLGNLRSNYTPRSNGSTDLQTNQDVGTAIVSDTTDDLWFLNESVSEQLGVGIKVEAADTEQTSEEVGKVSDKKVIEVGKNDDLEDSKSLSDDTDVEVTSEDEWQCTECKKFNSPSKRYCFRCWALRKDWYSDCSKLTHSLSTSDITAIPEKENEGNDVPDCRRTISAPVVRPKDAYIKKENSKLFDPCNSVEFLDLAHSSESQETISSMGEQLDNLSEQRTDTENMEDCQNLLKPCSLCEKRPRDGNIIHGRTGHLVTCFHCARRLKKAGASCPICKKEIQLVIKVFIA
Target sequence (Q00987 whole entry, looked up): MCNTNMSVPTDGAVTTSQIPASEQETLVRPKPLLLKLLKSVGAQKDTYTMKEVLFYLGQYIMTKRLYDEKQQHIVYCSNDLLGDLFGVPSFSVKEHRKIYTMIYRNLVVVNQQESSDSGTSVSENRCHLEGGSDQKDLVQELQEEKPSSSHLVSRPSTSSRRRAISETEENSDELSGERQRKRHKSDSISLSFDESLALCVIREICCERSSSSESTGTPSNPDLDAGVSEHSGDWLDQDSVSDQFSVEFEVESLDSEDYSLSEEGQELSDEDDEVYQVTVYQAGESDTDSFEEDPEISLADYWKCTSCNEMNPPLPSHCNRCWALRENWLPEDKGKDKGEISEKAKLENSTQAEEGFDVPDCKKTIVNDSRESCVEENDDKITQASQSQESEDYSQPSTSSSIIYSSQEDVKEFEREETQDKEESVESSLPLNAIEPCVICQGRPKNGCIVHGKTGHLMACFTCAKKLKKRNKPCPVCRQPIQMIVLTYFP
MPTP inh: permeability transition pore inhibition. inhibition, % at 10 µM. isolated mouse mitochondria, Ca2+ swelling absorbance, 30 min. 360,000 tested, 1.4% active;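 active = inhibition of 50% or more, scaled per plate between neutral and stimulator controls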;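 also: 0% = DMSO wells given calcium and 100% = 1 mM EGTA wells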
TIM10 inh: TIM10 yeast growth inhibition; S. cerevisiae TIM10 strain growth, BacTiter-Glo luminescence, 24 h; inhibition, % at 10 µM; 330,000 tested, 1.4% active; AID 463195;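 active = inhibition of 40% or more at the single tested concentration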;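 also: wild-type TIM10 isogenic control strain grown at permissive 25 °C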
tim23-1 inh: tim23-1 yeast growth inhibition; inhibition, % at 20 µM; 330,000 tested, 1.3% active; S. cerevisiae tim23-1 growth, BacTiter-Glo luminescence, 24 h;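 active = growth inhibition of the mutant yeast at or above 50%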;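 also: temperature-sensitive mutant grown at 25 °C; plate controls were DMSO-treated mutant yeast for no effect and medium wells lacking yeast for full effect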
Mdm2-MdmX conf: human Mdm2/MdmX binding inhibition, confirmed. luminescent assay. 10,000 tested, 55% active. shares compounds with Mdm2 MdmX PPI. inhibition, % at 8 µM; in the data active = inhibition above about 40%
FLuc counter: counter-screen for Mdm2/MdmX inhibitors: full-length luciferase. shares compounds with Mdm2 MdmX PPI. SaOS-2 full-length luciferase counterscreen, luminescence. inhibition, % at 8 µM. 6,200 tested, 77% active;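 active = mean inhibition at 8 µM reaching about 37%, which flags the compound as non-specific, limit read from the data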;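 also: p53-null SaOS-2 cells with luciferase driven by a doxycycline-inducible promoter; compound on cells about two nights before reading with doxycycline added after day one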
MPTP counter: Rhodamine 123 counter-screen of mitochondrial pore hits. 5,000 tested, 78% active. shares compounds with MPTP inh. inhibition, % at 10 µM. isolated mitochondria, membrane potential, Rhodamine 123 fluorescence. AID 624504; in the data active = inhibition above about 22%;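 also: 0% = DMSO vehicle and 100% = positive control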
MPTP abs DR: MPTP inhibition, dose response swelling confirmation; shares compounds with MPTP inh; isolated mitochondria swelling, absorbance; IC50, µM; 780 tested, 58% active; in the data active = IC50 below about 20 µM
MPTP cs DR: MPTP inhibitor counter-screen activity, dose response; shares compounds with MPTP inh; isolated mitochondria counterscreen, fluorescence read-out; IC50, µM; 780 tested, 49% active; AID 651564; in the data active = IC50 below about 80 µM
Active calls of the source: *; nt = no result given; ! = a repeat was not active.

SMILES | tim10-1 inh | Mdm2 MdmX PPI | MPTP inh | TIM10 inh | tim23-1 inh | Mdm2-MdmX conf | FLuc counter | MPTP counter | others
Cc1ccc(C)c(NC(=O)COC(=O)c2cccc(S(=O)(=O)N3CCCC3)c2)c1 | nt | nt | 0 | nt | nt | nt | nt | nt
Cc1ccc(Nc2nc3ccccc3nc2-n2nc(C)cc2C)cc1 | 4 | 15 | 2 | 5 | 18 | nt | nt | nt
Cc1cccc(-n2ncc3c(NCc4ccc5c(c4)OCO5)ncnc32)c1 | 3 | -10 | 4 | 38 | 15 | nt | nt | nt
CCCCn1nnnc1C(c1cc2ccccc2o1)N(C)Cc1ccccc1 (configuration not stated) | nt | nt | 1 | nt | nt | nt | nt | nt
N#C/C(=C/c1cn(-c2ccccc2)nc1-c1cccc(OCc2ccc(F)cc2)c1)C(=O)NCCCn1ccnc1 | 36 | 52* | 54* | 6 | 21 | 30 | nt | -8 | MPTP abs DR=>100;MPTP cs DR=>80
COc1cc2sc3cc(NCCCN4CCOCC4)ccc3c(=O)c2cc1OC | -10 | -26 | 1 | 19 | 12 | nt | nt | nt
Cn1c(=O)n(C/C=C/c2ccccc2)c(=O)c2c1nc1n2CCCN1Cc1ccccc1 | 37 | 21 | 11 | 28 | 43 | nt | nt | nt
Cc1ccc(NC(=O)c2ccccc2NS(=O)(=O)c2ccc(F)cc2)cc1S(=O)(=O)N1CCCCC1 | 20 | 89* | 95* | 0 | 21 | 91* | 28 | 84*
CCCCCCc1cc2cc(S(=O)(=O)c3ccc(F)c(Cl)c3)c(=O)oc2cc1O | 10 | 98* | 79* | -22 | 8 | 92* | 28 | 86*
O=C(/C=C/c1ccccc1)Nc1cccc(C(=O)NCCCCc2ccccc2)c1 | nt | nt | 3 | nt | nt | nt | nt | nt
Cc1ccc(Cl)cc1NC(=S)N(Cc1cccs1)C1CCCC1 | 27 | 5 | 2 | 21 | 21 | nt | nt | nt
CN(c1ccc(OCC(=O)OCC(=O)Nc2ccc(F)cc2)cc1)S(=O)(=O)c1ccc(Cl)cc1 | 15 | 11 | 8 | 0 | 15 | nt | nt | nt
N#C/C(=C(/O)c1ccc([N+](=O)[O-])s1)c1nc2ccccc2[nH]1 | 8 | 89* | 85* | -22 | -3 | 83* | 68* | 81*
Cc1cc(C)c2nc(N(CCCN(C)C)C(=O)c3ccc4c(c3)OCCO4)sc2c1 | 34 | 66* | 89* | 19 | 11 | 53* | 76* | -18
COc1ccc(C(NC(=O)C2CCCCC2)c2c(O)ccc3ccccc23)cc1 (configuration not stated) | 28 | 53* | 81* | 9 | 27 | 13 | nt | 69*
Cc1ccc(-n2nnnc2SCC(=O)Nc2ccc3c(c2)OCCO3)cc1C | 6 | 6 | 2 | 1 | 0 | nt | nt | nt
CN1CCN(CC(=O)N2CCn3c4c(c5cc(C6CCCCC6)ccc53)CCCC42)CC1 (configuration not stated) | 20 | 98* | 98* | 25 | -119 | 73* | 52* | -17
CCN(c1ccccc1)S(=O)(=O)c1ccc(C(=O)NC2CCN(Cc3ccccc3)CC2)cc1 | -5 | 54* | 66* | -4 | -3 | 55* | 57* | 64*
Cc1cccc(Cl)c1NC(=O)NCCCN1CCCCC1C (configuration not stated) | nt | nt | 0 | nt | nt | nt | nt | nt
CN(C)CCCN(C(=O)CCc1ccccc1)c1nc2ccc(Cl)cc2s1 | -31 | 50* | 93* | 27 | -8 | 35 | 54* | -17
CC(C)(C)OC(=O)N1CCN(C(c2ccnc3ccccc23)c2nnnn2-c2ccc3c(c2)OCCO3)CC1 (configuration not stated) | nt | nt | -1 | nt | nt | nt | nt | nt
COc1ccc(-c2c[n+](CC(=O)c3ccccc3)c3n2CCCCC3)cc1 | 15 | 21 | -2 | 24 | -3 | nt | nt | nt
CCCCNC(=O)C1(C)CCCCN1C(=O)c1c(C)noc1C (configuration not stated) | nt | nt | -2 | nt | nt | nt | nt | nt
COc1ccc2cc1Oc1ccc(cc1)CC1c3c(cc(OC)c4c3Oc3cc5c(cc3O4)CCNC5C2)CCN1C (configuration not stated) | -18 | 100* | 78* | -14 | -23 | 100* | 2 | -17
CCOC(=O)c1sc(NC(=O)c2cc(-c3ccccc3C)nc3ccccc23)c(C#N)c1C | 30 | 97* | 112* | 2 | 13 | 92* | 32 | 87*
SMILES | tim10-1 inh | Mdm2 MdmX PPI | MPTP inh | TIM10 inh | tim23-1 inh | Mdm2-MdmX conf | FLuc counter | MPTP counter | others
C=CCNCCOc1ccc(C(C)(C)c2ccccc2)cc1 | -4 | -6 | 78* | 8 | -5 | nt | nt | -12 | MPTP abs DR=15*;MPTP cs DR=>80
COc1ccc(-c2cc3c(=O)n(CC(=O)NCCCN4CCC(Cc5ccccc5)CC4)ncn3n2)cc1 | 39 | 87* | 85* | -93 | -40 | 37 | 68* | 18
COc1ccc(CN2CCC[C@]3(N[C@H](c4ccc(C)cc4)[C@@H]4C(=O)N(Cc5ccccc5)C(=O)[C@@H]43)C2=O)cc1 | nt | nt | 1 | nt | nt | nt | nt | nt
Cc1sc2ncnc(SCC(=O)NC(C)C(C)C)c2c1C (configuration not stated) | -9 | -11 | -1 | -14 | 29 | nt | nt | nt
O=C(N/N=C1/C(=O)c2cccc3cccc1c23)c1ccc(Cl)cc1 | 34 | 59* | 57* | 35 | -6 | -2 | nt | 16
Cc1cc(NC(=O)CSc2nc3cc(Cl)ccc3o2)no1 | -9 | 35 | 0 | 4 | 0 | nt | nt | nt
S=C(Nc1ccc(Cl)c(Cl)c1)NC1CCCCC1 | 36 | 85* | 96* | 34 | 34 | 50* | 62* | 75*
COc1cccc(NC(=O)Nc2ccc3c(c2)N(C)C(=O)CS3)c1 | 19 | 50* | 88* | 2 | -3 | 27 | nt | 78*
CCCCCOc1ccc(OC(=O)c2ccncc2)cc1 | 3 | 5 | 1 | 30 | 19 | nt | nt | nt
COC(=O)N(C)C[C@@H]1OCc2cnnn2CCCC(=O)N([C@@H](C)CO)C[C@H]1C | nt | nt | 0 | nt | nt | nt | nt | nt
CCOC(=O)C1=CCN(S(=O)(=O)c2ccc(Br)cc2)C1c1ccc(C)cc1 (configuration not stated) | nt | nt | 1 | nt | nt | nt | nt | nt
O=C(CN1CCN(C(=O)c2ccco2)CC1)Nc1cc(S(=O)(=O)N2CCCC2)ccc1Cl | nt | nt | 0 | nt | nt | nt | nt | nt
COc1cc(/C=N/Nc2snc(SC)c2C#N)cc(OC)c1OC | -6 | 70* | 73* | -16 | -18 | 73* | 43* | 75*
CN1CCN(CCOC2Cc3ccccc3Sc3ccc(Cl)cc32)CC1 (configuration not stated) | 22 | 60* | 90* | 28 | 20 | 27 | nt | -11 | MPTP abs DR=6.5*;MPTP cs DR=>80
COc1cc(CNCCO)cc(Cl)c1OCc1ccc(Cl)cc1Cl | -47 | 51* | 97* | -48 | -8 | 49* | 85* | -12
CN1/C(=C\C(=O)c2cccs2)C(C)(C)c2ccccc21 | 27 | -36 | 1 | -2 | 33 | nt | nt | nt
